# BCR signal inh: qHTS Assay to Find Inhibitors of Chronic Active B-Cell Receptor Signaling. 340,000 compounds, 0.05% hits. Potency, µM (highest dose often 46.1 µM), usual class: inhibitors. ABC-DLBCL IkBa-CBG/CBR reporter, luminescence ratio, 4 h; active means well fitted inhibition curve with a large enough effect in the signal ratio, with a control signal flat, not every such curve was filed as active; inconclusive means small, poorly fitted or top-dose-only effect, or effect the other way, or a change in a side signal; the % refers to the signal ratio
#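 Concentration-response series (up to 46 uM) were applied to TMD8 dual-reporter cells for 4 h at 37C with doxycycline. Green/red ratio, after filter-overlap correction, defined %Activity; red signal alone was normalised to basal cells and zero luminescence.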
# SW480 rereplic: A quantitative high throughput screen for small molecules that induce DNA re-replication in SW480 colon adenocarcinoma cells | Potency, µM (series often up to 46.1 µM), usual class: activators | 340,000 compounds, 1.8% hits | SW480 DNA re-replication, Hoechst DNA content imaging, 48 h; further: nearly all actives have a fitted effect of over 55% in size
#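 250 cells/well; 23 nL cpd via pin tool; 48 hr, 37 C, 5% CO2; Hoechst 40 min; imager read of total nuclear intensity, ex 405/em 500-530 nm.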
# VP16 counter: VP16 counterscreen qHTS for inhibitors of ROR gamma transcriptional activity; 310,000 compounds, 3.5% hits; Potency, µM (series often up to 53.6 µM), actives largely listed as inhibitors; Drosophila S2 Gal4-VP16 UAS-luciferase, luminescence, 20 h; AID 2546, 2010;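 further: Gal4-VP16 expression switched on by copper sulfate through the metallothionein promoter; nearly all actives have a fitted effect of over 50% in size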
# MCF10A rerep: A quantitative high throughput screen for small molecules that induce DNA re-replication in MCF 10a normal breast cells | 350,000 compounds, 2.9% hits | MCF 10A DNA re-replication, Hoechst nuclear intensity, 48 h | Potency, µM (highest dose often 46.1 µM), most hits filed as activators; further: nearly all actives have a fitted effect of over 50% in size
# Giardia kill: Small Molecules that selectively kill Giardia lamblia: qHTS. Giardia lamblia trophozoite viability. activity change, % at 7.66 µM, hits read low. 340,000 compounds, 0.15% hits. AID 540267, 2011; in the data active means activity change below about -80%; inconclusive means between about -30% and that limit;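 further: parasites exposed to compound for two days anaerobically before the ATP read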
#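 Anaerobic 48 hrs incubation at 37 deg C of 100 trophozoites/well with test compounds; ATPLite 1-Step luminescence, 15-30 min RT, reports cellular ATP as viability.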
# RORg inh: qHTS for inhibitors of ROR gamma transcriptional activity | Nuclear receptor ROR-gamma (Mus musculus), P51450 | 310,000 compounds, 5.4% hits | Potency, µM (highest dose often 53.6 µM), hits mostly inhibitors | Drosophila S2 Gal4-RORgamma UAS-luciferase reporter, 20 h; further: nearly all actives have a fitted effect of over 60% in size
# Target sequence (P51450 whole entry, looked up, the tested form may be a part): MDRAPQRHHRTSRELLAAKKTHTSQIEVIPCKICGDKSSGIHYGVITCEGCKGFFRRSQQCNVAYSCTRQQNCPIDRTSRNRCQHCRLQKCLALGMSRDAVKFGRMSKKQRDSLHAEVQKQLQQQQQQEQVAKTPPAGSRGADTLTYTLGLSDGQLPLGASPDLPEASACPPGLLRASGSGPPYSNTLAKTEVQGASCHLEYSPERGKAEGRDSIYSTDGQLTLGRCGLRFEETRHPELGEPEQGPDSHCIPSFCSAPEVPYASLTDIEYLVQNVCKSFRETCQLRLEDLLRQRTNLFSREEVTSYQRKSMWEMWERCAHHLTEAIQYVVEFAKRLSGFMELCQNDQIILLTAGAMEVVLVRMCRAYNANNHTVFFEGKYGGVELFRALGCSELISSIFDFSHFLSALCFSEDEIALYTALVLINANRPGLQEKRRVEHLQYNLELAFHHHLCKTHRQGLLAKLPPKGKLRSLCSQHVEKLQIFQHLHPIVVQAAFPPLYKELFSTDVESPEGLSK
#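 Drosophila S2 cells stably expressing Gal4-DBD/mouse RORγ fusion under metallothionein promoter plus UAS-luciferase; compound 1 h, then 700 uM CuSO4 induction for 20 h at ambient temperature; inhibition read as reduced luminescence.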
# Hits are given with their value; i = inactive; ? = inconclusive; nt = no result given; [ ] = another dose, or the depositor's remark. A selection: hits, their analogues and other compounds. The true share with any hit is near 8.3%. Unless noted, the call rests on the fitted dose curve; in most records, active means well fitted curve in the direction sought with a large enough effect; inconclusive means small, poorly fitted or top-dose-only effect, or another doubt; inactive means no such curve, though single readings can be large; an effect the other way counts as inactive or inconclusive.
SMILES,BCR signal inh,SW480 rereplic,VP16 counter,MCF10A rerep,Giardia kill,RORg inh
COc1ccc2[nH]c3c4c(ccc3c2c1)C(=O)C=CC4=O,?,3.3µM,8.9µM,?,i,6.3µM
COc1ccc(-c2n[nH]c(=S)n2/N=C/c2cccn2C)cc1,i,i,i,i,i,i
O=[N+]([O-])c1cccc(-c2cn3nc(-c4ccccc4)c(-c4ccccc4)nc3n2)c1,i,5.8µM,i,?,i,i
Cc1ccccc1N1C(=O)CC(Sc2nnc(-c3ccccc3)o2)C1=O (stereo not drawn),?,16.4µM,3.98µM,?,i,3.16µM
CC(C)C[C@H](NC(=O)c1nc[nH]c1C(=O)N[C@@H](CCCCNC(=O)OC(C)(C)C)C(=O)OC(C)(C)C)C(=O)OCc1ccccc1,i,?,?,?,i,7.08µM
COc1ccc(NC(=O)Nc2ccc3c(c2)C(=O)N([C@H](C)CO)C[C@H](C)[C@@H](CN(C)C(=O)Nc2ccccc2)O3)cc1,i,i,nt,i,i,nt
CC(C)(C)n1nnnc1C(c1cccnc1)N(Cc1ccccc1)Cc1ccco1 (stereo not drawn),i,i,i,i,i,i
CCCN=Cc1c(CCC)[nH]n(-c2nc3ccccc3s2)c1=O,?,?,?,?,i,2.82µM
Cc1cccc(OCCNC(=O)c2ccc(Cl)c(S(=O)(=O)NCc3cccnc3)c2)c1,?,?,nt,5.8µM,i,nt
O=C(NCCc1ccccc1)c1cc([N+](=O)[O-])ccc1N1CCOCC1,i,i,nt,i,i,nt
CCCCC(=O)Nc1nn(CCC)c2nc3ccccc3cc12,i,?,i,?,i,i
COc1nc(Nc2nc3ccccc3c(=O)[nH]2)nc2ccc(C)cc12,?,4.6µM,5µM,?,i,?
COc1ccc(S(=O)(=O)NCc2ccccn2)cc1NC(=O)c1ccc(Cl)cc1,i,?,nt,8.2µM,i,nt
Cc1ccc(C(=O)Nc2cnc3ccccc3c2)cc1,?,i,2.82µM,i,?,3.16µM
CC(O)C1CCC2C3CCC4CC(O)CCC4(C)C3CCC12C (stereo not drawn),nt,i,i,i,nt,i[10 µM]
O=C(CC1(O)C(=O)N(Cc2ccccc2Cl)c2ccccc21)c1ccco1 (stereo not drawn),i,18.4µM,i,?,i,i
Cc1oc2c(C)c3oc(=O)c(CCC(=O)O)c(C)c3cc2c1-c1ccccc1,i,i,i,i,i,i
Oc1ccccc1Nc1nc(NCc2ccccc2)c2ccccc2n1,?,i,22µM,16µM,i,?
O=C(COc1ccc([N+](=O)[O-])cc1)Nc1nc(-c2ccccn2)cs1,?,i,nt,i,i,nt
O=C(NC(=S)Nc1ccc(Oc2ccccc2)cc1)c1ccc(Cl)cc1,?,i,?,i,i,8.9µM
CN(Cc1cn(Cc2ccccc2)nc1-c1ccc2c(c1)OCO2)Cc1nccn1C,i,i,i,i,i,12.6µM
O=C(NCCNC(=O)c1ccccc1[N+](=O)[O-])c1ccccc1[N+](=O)[O-],nt,i,nt,i,i,nt
CCOC(=O)c1c(-c2ccc(C)o2)csc1NC(=O)CN1CCN(CC)CC1,?,i,i,i,i,i
COc1ccc(Br)cc1/C=N/Nc1ccccn1,i,?,?,23µM,i,?
CNC(=S)N/N=C(\C)c1ccc(C)c(C)c1,?,?,5µM,i,i,1.8µM
SMILES,BCR signal inh,SW480 rereplic,VP16 counter,MCF10A rerep,Giardia kill,RORg inh
COc1ccc(/C=N\NC(=O)CCN2CCN(c3ccccc3)CC2)cc1OC,i,i,i,i,i,i
O=C(CCCn1c(=S)[nH]c2ccsc2c1=O)NCCc1ccccc1,i,i,?,i,i,?
Cc1ccc(C(=O)Nc2ccc(C(=O)N/N=C/c3ccc(C)o3)cc2)cc1,?,i,?,i,i,?
CCOC(=O)[C@H]1[C@H]2COc3ccc(Cl)cc3[C@@H]2N2C(=O)c3ccc(Cl)cc3NC(=O)[C@@]12C,?,i,nt,i,i,nt
CCOC(=O)N1CCN(C(=O)COC(=O)c2ccc([N+](=O)[O-])cc2Cl)CC1,i,i,nt,i,i,nt
C=CCSc1cc(C)nc2c(-c3ccc(Cl)cc3)c(C)nn12,i,?,?,21µM,i,20µM
CCc1ccccc1NC(=S)N(CCN(C)C)Cc1cccs1,i,i,i[10 µM],i,i,11µM
CC(=O)Nc1ccc(Oc2sc(C(=O)c3ccccc3)c(N)c2C#N)cc1,?,?,i,21µM,i,i
COc1ccc(CNC(=O)Cn2ncn3c(cc4ccccc43)c2=O)cc1,i,?,i,i,i,i
CN(C)CCCNC1=CC(=O)OC12CCCCC2,i,i,i,i,i,i
Cn1c2ccccc2c2cc(/C=N/NC(=O)c3ccccc3F)ccc21,?,?,?,?,i,?
CN(CCc1ccccc1)C(=O)c1cccc(NC(=O)Cc2cccc(NC(=O)C3CCN(C(=O)C4CCCCC4)CC3)c2)c1,nt,i,nt,i,i,nt
COc1ccc(/C=N/NC(=S)Nc2ccccc2)cc1,?,i,?,i,i,i
CCOc1ccc(NC(=O)CSc2nc(-c3cccs3)cc(C(F)(F)F)n2)c([N+](=O)[O-])c1,i,i,i,12µM,i,i
O=C(Cc1ccc(Cl)cc1Cl)Nc1ccncc1,i,i,5.62µM,i,i,?
COc1ccc2cc(C(=O)/C=C/c3cc(OC)c(OC)c(OC)c3)ccc2c1,?,21µM,i,13µM,i,i
CCC(=O)N1CCc2cc(Br)cc(S(=O)(=O)N(C)c3ccc(OC)cc3OC)c21,i,?,i,?,i,?
CC(C)Nc1cccnc1N1CCN(C(=O)c2cc3cc(NS(C)(=O)=O)ccc3[nH]2)CC1,nt,i,i,i,nt,?
Cc1ccc(NC(=O)Nc2ccc3c(c2)nc(C)n3C)cc1,i,i,i,i,i,i
CCOC(=O)C1CCN(CC(=O)Nc2c(C(=O)OC)[nH]c3ccc(Cl)cc23)CC1,?,i,10µM,?,i,?
O=c1cc(CN2CCN(S(=O)(=O)c3cccc(Cl)c3)CC2)c2ccc(O)cc2o1,i,i,nt,i,i,nt
Nc1c(C(=O)Nc2ccccc2Cl)nnn1-c1ccc2c(c1)OCCO2,i,i,?,?,i,0.056µM
COC(=O)c1cc2oc(C)cc2n1CC(=O)N1CCCc2ccccc21,i,i,i,i,i,i
Cc1cc(C)n(-c2nnc(NCc3ccc(Cl)cc3)nn2)n1,i,12µM,i,i,i,?
CC(=O)N(C)c1ccc(OCC(O)Cn2c3ccc(Cl)cc3c3cc(Cl)ccc32)cc1 (stereo not drawn),i,?,i[0.365 µM],?,i,20µM
